This passage reports growth results from PubChem BioAssay (NCI).

The panel holds about 83,000 compounds, 20% with a hit somewhere; the sample as a whole holds those more often.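 Growth was measured after 48 h exposure to one concentration of compound in 96-well plates. Values under 10 count as active.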 Values without a mark were called inactive. The source made the active and inactive calls.

The experiment concerns NCI/ADR-RES ovarian. Kind of experiment: NCI-60 one-dose screen, 48 h (100 = growth as untreated, 0 = no growth, -100 = all killed). The following applies: 10 µM. The method, then:
Growth inhibition of the NCI/ADR-RES human […] tumor cell line is measured as a screen for anti-cancer activity. Cells are grown in 96 well plates and exposed to the test compound for 48 hours. Compounds are tested at a single concentration, which is 10^-5 M for most compounds. The reported endpoint is percent growth (GI% or GIPRCNT), where numbers from 0 - 100% represent growth inhibition, and numbers from -100% - 0 represent cell death. For example, a value of 40 represents 60% growth inhibition. A value of 0 means no net growth occurred over the course of the experiment. A value of -40 indicates 40% of cells at the beginning of the experiment died by the end of the experiment. A value of -100 means all cells are dead at the end of the experiment.
NCI-60 Human Tumor Cell Lines Screen was performed using the standard one-dose NCI protocol, which is described in more detail at https://dtp.cancer.gov/discovery_development/nci-60/default.htm.
Compounds with GIPRCNT values below 10 were considered active. Activity score was based on GIPRCNT using the following formula: […]
Score is 0 for GIPRCNT values of 100 or above, 50 for GIPRCNT values of 0, and 100 for GIPRCNT values of -100.
`NC(=O)CC1(c2ccccc2)CCCCC1`: the growth was 107%.
As for `COC(=O)c1ccc(=O)oc1`, the figure is 97.1%; as for `ClCCOCCn1cnc2c(Cl)nc(Cl)nc21`, 101%.
As to `NC1=NC(=O)C(c2ccccc2)(c2ccccc2)S1`, the growth is 109%.
In the case of `Cc1nc2ccc(CN(C)c3ccc(C(=O)N[C@@H](CCC(=O)O)C(=O)O)s3)cc2c(=O)[nH]1`, the growth was 43.8%.
On to `CCOC(=O)C1CCc2c(ccc3ccccc23)N1CCC#N` (stereo not given), for which the growth is 82%.
With `CC(=O)O[C@]1(C)CC[C@H]2[C@H](CNCCc3ccc(Cl)cc3)C(=O)O[C@@H]2C2=C(C)C(=O)C[C@H]21`, the growth was 109%.
As to `O=C(O)CC(Cl)C(Cl)CC(=O)O` (stereo not given), the growth is 102%.
With `Nc1c(C(=O)Nc2cccc(F)c2)sc2nc3c(cc12)C(=O)CCC3`, the growth was 13.3%.
With `CC(C)(C#N)Nc1ccccc1` the figure was 116%.
`COc1ccc(C2=NN(C(=O)c3ccc(S(C)(=O)=O)cc3)C(c3ccc(OC)c(OC)c3)C2)c(OC)c1` (stereo not given): the growth is 107%.
As for `O=C(/C=C/c1cc2ccccc2[nH]c1=O)c1ccc2c(c1)OCO2`, the growth is 105%.
Take `O=[P@@]1(c2ccccc2)O[C@H](COCc2ccccc2)[C@@H](OCc2ccccc2)[C@H](OCc2ccccc2)[C@H]1O`: the growth was 73.4%.
As for `C[C@]12CC[C@@H]3c4ccc(O)cc4C[C@@H](O)[C@H]3[C@@H]1CC[C@@H]2O`, the figure is 113%; as for `O=c1c2ccccc2nc(SCCN2CCCCC2)n1CCc1ccccc1`, 87.6%.
As for `CN(C)CCN=c1nc2c(c(N)n1-c1ccccc1)c(=S)n(-c1ccccc1)c(=S)n2-c1ccccc1`, the growth was 58.7%.
With `Nc1ccn(C2CC(O)C(CO)O2)c(=O)n1` (stereo not given) the figure was 102%; with `Cc1ccc(NC(=O)NC2CCCCC2)cc1`, 110%; with `CCN(CC)CCCC(C)Nc1nc(-c2ccc(OC)cc2)nc2cc(Cl)ccc12` (stereo not given), 71.3%.
For `COc1ccc(-n2c(SCc3cc(OC)c(OC)c(OC)c3)nc3ccc(C)cc3c2=O)cc1`, the growth was 45.8%.
For `NC(=O)c1ccc(-c2cccc3c(=O)nc(N4CCOCC4)oc23)cc1`, the growth is 97.3%.
Consider `CC1(C)N=C(N)N=C(N)N1c1ccc(CCc2ccccc2)c(Cl)c1`, for which the growth was 104%.
On to `C#Cc1ccc(-n2c(/C=C/c3ccc(C(F)(F)F)cc3)nc3ncccc3c2=O)cc1`, for which the growth is 29.3%.
Turning to `COc1cc(-c2nc(-c3nnc(-c4ccc(F)c(Cl)c4)o3)c3ccccn23)cc(OC)c1OC`, the growth was 21%.
Consider `Cc1occc1-c1nnc(SCC(=O)c2ccc(NC(=O)CC(C)C)cc2)o1`, for which the growth is 104%.
Turning to `CCN(CC)CCOc1nc2cc(OC)c(OC)cc2c2c1-c1ccc(OC)cc1C2=O`, the growth is 64.4%.
In the case of `COc1ccc(CN2CCC(N3CCCC3=O)c3cc(Cl)ccc32)cc1` (stereo not given), the growth was 90.2%.
As for `CC(C)=CCc1cc(O)cc2c1OC(C=C(C)C)C1=C2C(=O)C2=C(NCCS2(=O)=O)C1=O` (stereo not given), the figure is 87.7%; as for `CC1=C(N2CCOCC2)C(N2CCOCC2)=C(C)C(=O)C1=O`, 110%.
Consider `c1ccc2c(c1)oc1c3cccnc3ccc21`, for which the growth is 99.7%.
Regarding `COc1ccc2nc3ccccc3c(NCCNCC(C)O)c2c1` (stereo not given), the growth is 73.6%.
With `CCCCCCNC(=O)Oc1ccc(/C(=C(/CC)Cc2ccccc2)c2ccc(OCCN3CCCCC3)cc2)cc1`, the growth was 81.8%.
Regarding `N=c1nc(N)ncn1-c1ccccc1`, the growth is 102%.
On to `O=C(Nc1cccc(Br)c1)c1cc(=O)[nH]c2ccccc12`, for which the growth is 88.6%.
As to `Cc1ccc(NC(=O)Nc2c(Cl)cccc2Cl)cn1`, the growth is 105%.
Turning to `COc1cc(Nc2ncnc(Nc3ccc4c(n3)NC(=O)C(C)(C)O4)n2)cc(OC)c1OC`, the growth is 34.2%.
As to `O=C(Nc1ccc(Cl)c(Cl)c1)Nc1c(Oc2ccc(Cl)c(Cl)c2)ccc(Cl)c1S(=O)(=O)O`, the growth was 2.06% (active).
As for `Cn1c([N+](=O)[O-])cnc1/C=C1\Oc2ccccc2C1=O`, the growth was -5.9% (active).
Take `Cc1nc2oc3ccccc3c(=O)c2cc1C(=O)NCc1ccccc1`: the growth was 55.4%.
In the case of `COc1cc(NC(=O)c2sc3nc4c(cc3c2N)C(O)CCC4)cc(OC)c1` (stereo not given), the growth was 87.3%.
